# Source: PubChem (several laboratories)
# ANO1 block = blocks the mouse calcium-activated chloride channel TMEM16A; Q8BHY3; HEK293 TMEM16A/YFP iodide influx fluorescence, ionomycin; normalized B-score (activity score, 25-100; higher = stronger inhibition) at 10 µM; 310,000 compounds, 1.2% hits;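 active = ratio plate-corrected score three or more library SD toward inhibition, starting fluorescence score within five deviations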;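 note: score derived from kinetic fluorescence span divided by baseline fluorescence per well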
# Target sequence (Q8BHY3 whole entry, looked up): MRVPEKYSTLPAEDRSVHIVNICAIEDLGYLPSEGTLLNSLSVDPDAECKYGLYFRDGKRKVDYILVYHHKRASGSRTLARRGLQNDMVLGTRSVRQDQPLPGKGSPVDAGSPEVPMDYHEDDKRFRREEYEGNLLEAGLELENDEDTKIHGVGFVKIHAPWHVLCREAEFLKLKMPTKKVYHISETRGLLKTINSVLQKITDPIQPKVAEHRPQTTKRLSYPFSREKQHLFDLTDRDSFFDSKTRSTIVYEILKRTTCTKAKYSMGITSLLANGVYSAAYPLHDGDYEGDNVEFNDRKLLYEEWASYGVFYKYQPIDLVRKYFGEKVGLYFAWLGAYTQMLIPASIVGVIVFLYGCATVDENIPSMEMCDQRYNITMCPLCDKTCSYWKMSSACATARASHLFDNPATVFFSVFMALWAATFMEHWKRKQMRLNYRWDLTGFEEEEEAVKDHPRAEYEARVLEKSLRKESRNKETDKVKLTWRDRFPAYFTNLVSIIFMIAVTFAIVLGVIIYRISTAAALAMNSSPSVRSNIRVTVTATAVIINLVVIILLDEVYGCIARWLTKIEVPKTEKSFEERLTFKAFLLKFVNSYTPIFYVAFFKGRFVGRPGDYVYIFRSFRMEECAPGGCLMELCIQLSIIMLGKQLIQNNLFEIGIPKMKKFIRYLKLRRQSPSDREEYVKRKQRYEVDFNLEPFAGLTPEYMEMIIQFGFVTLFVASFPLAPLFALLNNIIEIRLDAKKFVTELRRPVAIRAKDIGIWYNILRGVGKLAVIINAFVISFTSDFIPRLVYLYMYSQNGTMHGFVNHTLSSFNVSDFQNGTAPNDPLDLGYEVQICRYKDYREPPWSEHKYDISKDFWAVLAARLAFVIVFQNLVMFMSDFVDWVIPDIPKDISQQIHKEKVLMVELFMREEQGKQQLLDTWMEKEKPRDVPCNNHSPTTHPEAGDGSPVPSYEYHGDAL
# PKA-R2B activ = activates the human PKA-R2B holoenzyme complex | PKA-R2B holoenzyme dissociation, Cy5-IP20 fluorescence polarization; R2B truncated from residue 108, S112A mutant; 0% DMSO only, 100% 113 µM cGMP | activation, % at 11.4 µM | 340,000 compounds, 0.079% hits;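 active = activation above a cutoff set at the mean over all compounds plus 3 SD, cut at about 18% in these data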;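 note: higher means more holoenzyme dissociation and a rise in polarization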
# PKA-R1A activ = PKA-R1A complex activation. P00514+P68181. PKA-R1A dissociation, Cy5-IP20 fluorescence polarization; scaled: DMSO 0%, 113 µM cGMP 100%. activation, % at 11.4 µM. 340,000 compounds, 0.083% hits. AID 504707;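 active = percent activation above the mean of all tested compounds plus 3 SD, cut at about 19% in these data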;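 note: higher means more PKAc released from R1A so a rise in polarization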
# CHT inh = inhibitors of human choline transporter CHT. B-score at 10 µM. CHT-expressing cells, membrane potential dye, choline response; stronger effect = lower value. 310,000 compounds, 0.86% hits. Q9GZV3;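 active = B-score over 3 SD under the library average, and starting fluorescence ratio not unusually high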;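 note: choline stimulus applied at its EC90 after an EC20 pre-addition; B-score computed on integrated fluorescence ratio after choline addition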
# TMEM16A act = activators or potentiators of mouse TMEM16A chloride channel | Q8BHY3 | HEK293 TMEM16A/YFP-H148Q/I152L, iodide quench fluorescence; stronger effect = lower value | B-score at 10 µM | 340,000 compounds, 0.3% hits;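 active = fluorescence-ratio B-score plate-corrected deviation score at least 3 library SD below zero, with starting fluorescence score within 5 deviations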;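 note: channel opened by trigger with iodide after compound preincubation; score built on the fluorescence ratio of max minus min over baseline; more negative score means more quench and so TMEM16A activation or potentiation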
# CHT allo act = human CHT allosteric activation; Q9GZV3; CHT-expressing cells, membrane potential dye, choline EC20; stronger effect = higher value; LV-AA mutant CHT in HEK293 cells; B-score at 10 µM; 310,000 compounds, 0.49% hits; AID 488977;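 active = initial fluorescence not abnormally high and integrated response B-score, plate-corrected, over 3 SD above library mean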
# CHT inh conf = human CHT inhibition, confirmatory screen; CHT-expressing cells, choline membrane potential dye; LV-to-AA substituted CHT, HEK293 cells; 2,400 compounds, 70% hits; CHT activity remaining % of control (stronger effect = lower value), % at 10 µM; AID 493221; shares compounds with CHT inh;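 active = choline transporter activity left, mean of duplicates at 10 µM, below buffer-only control mean minus 3 SD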;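 note: depolarization triggered by choline at its EC90 following an EC20 pre-addition; 0% = hemicholinium-3 full block and 100% = buffer-only control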
# HEK293 CHT ctr = CHT inhibitor counter-screen hit in parental HEK293 cells. shares compounds with CHT inh. membrane potential dye, choline response; active = decrease or increase beyond buffer ±3SD. membrane potential ratio readout (active if shifted either direction beyond buffer ±3SD; no single direction) at 10 µM. 2,400 compounds, 4% hits;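 note: parental cells lack the transporter so any hit is non-specific; ratio is peak minus trough fluorescence over baseline after EC90 choline challenge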
# * = called active by the depositor; i = inactive; . = no result shown. Rows were chosen to be rich in hits. Some 2.5% of all compounds tested hit in one or more screens of this group.
SMILES,ANO1 block,PKA-R2B activ,PKA-R1A activ,CHT inh,TMEM16A act,CHT allo act,CHT inh conf,HEK293 CHT ctr
CCc1c(C)nc2ncnn2c1NCCc1ccccc1,i,-2,-9,-5.2*,i,i,47%*,i
CC(=O)Nc1ccc(N2CCCC(C)C2)c([N+](=O)[O-])c1 (centres undefined),i,10,3,i,i,i,.,.
C=CCn1c(SCC(=O)c2ccc(OC)cc2)nnc1-c1ccc2c(c1)OCO2,i,-3,-5,-15*,i,i,i,i
CCOc1cccc(C2CC(=O)Nc3cc(OC)c(OC)cc32)c1 (centres undefined),i,1,-3,-6.7*,i,i,i,i
Cc1nn(-c2ccccc2)c(C)c1C(=O)OCC(=O)NC(=O)NC1CCCC1,i,9,-4,-11*,i,i,60%*,i
S=c1nn[nH]c2ccccc12,.,-17,2,.,i,.,.,.
c1ccc2c(c1)nc(N1CCCCCC1)c1ccccc12,i,-2,-4,i,i,i,.,.
COc1ccc(CCNC(=O)CCc2ccc(S(=O)(=O)NCC(C)C)cc2)cc1OC,i,-14,2,i,i,i,.,.
Cc1nnc(Sc2nc3ccccc3o2)c2ccccc12,i,-15,-5,-5.9*,i,i,27%*,i
O=C(CCCSc1nnc(-c2cccs2)n1CC1CCCO1)c1ccccc1 (centres undefined),i,-4,-4,-5.5*,i,i,i,-8.6*
OC[C@@H]1[C@@H](c2ccccc2)C(c2ccc(F)cc2)=NN1c1ccccc1,.,-13,-4,.,i,.,.,.
COc1cccc(N2CCN(C(c3ccccn3)c3nnnn3C(C)(C)C)CC2)c1 (centres undefined),i,-2,-8,-5*,i,i,i,i
CN1C[C@@H]2C(c3ccc(C(F)(F)F)cc3)C3(c4cccnc4)CC2(C3)[C@H]1c1ccccc1 (some centres undefined),i,7,-2,-5.2*,i,i,70%*,i
CCCCN(CC)CCCNC(=O)c1ccc(CS(=O)(=O)c2c(Cl)cccc2Cl)o1,i,1,-2,i,i,i,.,.
C=CCNC(=O)/C(=C\c1ccc([N+](=O)[O-])cc1)NC(C)=O,i,1,-12,-7.6*,i,i,i,i
O=C(NC1CC1)C1=C[C@H](c2csc3ccccc23)C[C@H](OCc2ccc(CO)cc2)O1,i,-6,3,-5.2*,i,i,56%*,i
c1ccc(N2CCN(Cc3ccnc4ccccc34)CC2)cc1,i,4,-7,-11*,i,i,i,i
N#Cc1c(N2C(=O)Nc3ccccc3N2O)sc2c1CCCC2,i,-9,-10,i,i,i,.,.
COc1ccc(OCc2cccc(C(=O)Nn3cc([N+](=O)[O-])cn3)c2)cc1,i,0,-10,-7.1*,i,i,69%*,i
O=C(COC(=O)c1ccc(O)cc1)Nc1ccc2c(c1)OCO2,.,-4,-1,.,i,.,.,.
CCOc1ncccc1C(=O)Nc1cc(S(=O)(=O)N2CCCCC2)ccc1OC,.,1,-12,.,i,.,.,.
Cc1ccc(-c2nc3cccnc3o2)cc1NC(=O)COc1ccc(Cl)cc1C,i,8,-14,i,i,i,.,.
